Compound activity (PubChem)
CYP2C9 act = increases human cytochrome P450 2C9 activity. P11712. recombinant CYP2C9, luciferin-H conversion, luminescence; hits give high values; factor 1 = untreated enzyme, 0 = blocked. activation factor at 5 µM. 1.4% of 96,000 active;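 active = activation factor of 2 or more for CYP2C9 at a 5 µM dose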;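 also: 0 = sulfaphenazole-blocked wells and 1 = vehicle-only wells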
PLAP activator = activators of human placental alkaline phosphatase | P05187 | purified PLAP enzyme, luminescent substrate read-out; hits give high values | activation fold at 20 µM | 1.2% of 96,000 active | AID 696; in the data active = activation fold above about 2
CYP2C19 activ = activators of human cytochrome P450 2C19 | activation factor at 5 µM | 96,000 tested, under 10 active | recombinant CYP2C19, luciferin-H EGE luminescence; hits give high values; 0 = fully inhibited enzyme, 1 = untreated enzyme;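 active = activation factor of at least 2 at 5 µM in the primary screen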;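 also: 0 = wells with 2.5 mM tranylcypromine and 1 = vehicle-only wells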
Target sequence (P33261 whole entry, looked up): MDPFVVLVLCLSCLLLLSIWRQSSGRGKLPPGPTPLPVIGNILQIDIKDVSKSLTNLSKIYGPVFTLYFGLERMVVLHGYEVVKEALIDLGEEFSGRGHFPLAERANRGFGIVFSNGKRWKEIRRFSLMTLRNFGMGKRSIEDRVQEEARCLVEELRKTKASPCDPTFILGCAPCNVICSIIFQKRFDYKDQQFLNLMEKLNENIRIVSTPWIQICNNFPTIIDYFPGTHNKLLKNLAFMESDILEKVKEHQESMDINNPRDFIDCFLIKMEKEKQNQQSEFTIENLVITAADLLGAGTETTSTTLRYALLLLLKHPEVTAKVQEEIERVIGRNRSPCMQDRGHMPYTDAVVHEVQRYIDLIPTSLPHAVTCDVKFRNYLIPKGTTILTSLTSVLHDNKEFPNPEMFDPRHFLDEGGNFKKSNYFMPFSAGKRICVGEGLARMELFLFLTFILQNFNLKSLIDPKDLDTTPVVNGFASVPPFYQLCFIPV
CYP2C19 inh = inhibitors of human CYP2C19 | P33261 | CYP2C19 Supersomes, luciferin-H EGE luminescence, 30 min | inhibition, % at 5 µM | 21% of 96,000 active | AID 778;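 active = CYP2C19 inhibition above a set limit at 5 µM in the primary screen, cut at about 50% in these data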;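 also: plate controls were negative control wells for no effect and 2.5 mM tranylcypromine positive control for full effect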
CYP2C9 inh = human CYP2C9 inhibition | inhibition, % at 5 µM | CYP2C9 Supersomes, luciferin-H conversion, luminescence | 20% of 96,000 active;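 active = blocking of liver enzyme CYP2C9 beyond about 50% at 5 µM, limit read from the data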
The depositor's hits bear a star. In the library only some 31% were active in any assay of this set; here they are far more common.

SMILES	CYP2C9 act	PLAP activator	CYP2C19 activ	CYP2C19 inh	CYP2C9 inh
Cc1ccc(OCCCCn2cnc3ccccc32)c(C)c1	0.6	1.2	0.7	34.7	38.1
Cc1ccc(-c2noc(C3CCN(C(=O)Nc4ccc(C#N)cc4)CC3)n2)o1	0.4	1.7	0.2	83.3*	60.8*
Cc1cc(C)n(-c2ncnc3sc4c(c23)CC(C)CC4)n1 (stereo not drawn)	0.5	1.4	0.1	88.1*	49.3
N#Cc1c(/N=C/c2ccco2)oc(-c2ccccc2)c1-c1ccccc1	0.3	0.9	0.5	49.2	73.4*
CCc1ccc(NC(=O)CSc2nnc(SCC(=O)Nc3ccc(CC)cc3)n2N)cc1	0.4	0.8	1.1	-6.8	61.9*
COc1ccc(NC(=O)c2ccccc2NC(=O)COc2ccccc2)cc1	0.5	1	1.2	-18.1	51.7*
O=C(NNC(=O)C(c1ccccc1)c1ccccc1)c1cccs1	0.1	1.9	0.4	55.9*	90.8*
CCOC(=O)N1CCN(c2nc(-c3ccc(OC)cc3)no2)CC1	0.8	1.1	0.8	22.8	22.3
CCCn1nnc(NC(=O)c2cc(Br)cc(Br)c2OC)n1	0.7	1.3	0.2	83.2*	26.9
CC1(C)Cc2c(ccc3ccccc23)C(NNC(=O)c2cccnc2)=N1	1	1.4	1	-3.4	-1.0
COc1ccc(-c2nnc3sc(-c4ccccc4OC)nn23)cc1	0.8	0.9	1	-3.9	19.1
COC(=O)c1ccc(NC(=O)CSCc2ccccc2C)cc1	0.1	0.9	0.1	94.4*	92.5*
N#Cc1nc(COc2ccccc2Cl)oc1NCc1ccc(F)cc1	0.8	0.9	1	4.2	19.0
Cc1ccccc1C(=O)N1CCC(C(=O)Nc2ccc3c(c2)OCCO3)CC1	1.2	1.1	1	4.3	-21.2
C=CCNC(=O)C1CC(=O)N(c2ccc(OCC(=O)NCc3ccccc3)cc2)C1 (stereo not drawn)	0.8	0.8	1	-2.9	18.9
CCCCn1c(=O)n(CC(=O)Nc2ccc(OC)c(Cl)c2)c(=O)c2c1nc(CO)n2CCC	0.1	0.9	0.2	79.4*	90.1*
COc1ccc(NC(=O)CN(C)C(=O)c2ccc(C)s2)cc1	1	1.1	1	-0.1	1.1
CCCCNC(=O)C1CC(c2cccc([N+](=O)[O-])c2)=NO1 (stereo not drawn)	2*	0.9	1	-0.3	-99.2
COCCCNC(=O)c1c(NC(=O)C2COc3ccccc3O2)sc2c1CCCC2 (stereo not drawn)	0.1	0.8	0.2	82.4*	91.8*
O=S(=O)(NC(=NC1CCCC1)C(F)(F)F)c1ccccc1	1.4	1	0.3	65.6*	-40.6
CCN(CC)S(=O)(=O)c1ccc2c(c1)nc(SCC(N)=O)n2-c1ccc(OC)cc1	0.5	1.6	0.7	30.2	49.2
CC(CCc1ccccc1)NC(=O)C1CCN(S(=O)(=O)c2cnc[nH]2)CC1 (stereo not drawn)	0.1	1.5	0.3	74.7*	93.1*
Cc1nn(-c2ccccc2)c2sc(C(=O)OCN3C(=O)c4ccccc4C3=O)cc12	0.8	1.4	0.8	23.7	16.5
Oc1c(C=NCc2ccncc2)sc2ccccc12	0.6	0.9	0.1	92.0*	44.5
COc1ccccc1N1CCN(S(=O)(=O)CC23CCC(CC2=O)C3(C)C)CC1 (stereo not drawn)	1.2	1.6	0.4	59.5*	-24.3
CCOC(=O)c1c(CN(C)C)oc2cc(CN(C)C)c(O)c(CSc3ccccc3)c12	0.8	1.7	0.1	92.4*	15.3
Cc1ccc(C(=O)OCC(=O)N2CCc3ccccc32)cc1	1	1.1	0.9	9.9	2.5
CC1(C)C2CCC1(CS(=O)(=O)N1CCCc3ccccc31)C(=O)C2 (stereo not drawn)	3.2*	1	0.6	41.5	-222.2
COc1ccccc1NC(=O)COc1ccc(/C=N/NS(=O)(=O)c2ccc(C)cc2)cc1	0.8	1.1	1	3.2	17.8
CC1(C)CC(=O)c2cnc(N3CCc4ccccc4C3)nc2C1	0.8	1.1	0.9	11.3	17.4
